# From PubChem
# POLI inh: qHTS for Inhibitors of Polymerase Iota. Pol iota fluorescent replication assay, 10 min. Potency, µM (series often up to 115 µM), inactives show at the top dose activity, negative = inhibition, usual class: inhibitors. AID 588590, 2011. DNA polymerase iota (Homo sapiens), Q9UNA4. actives 1% (n = 390,000); note: potency is the fitted concentration of half-maximal effect
#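 Pol iota at 10 nM preincubated 15 min with compounds at room temperature; reaction started with fluorescent substrate, 50 nM final. Fluorescence read kinetically at 0 and 10 min; buffer-only wells as negative control.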
# PI5P4K alpha inh: qHTS for Inhibitors of phosphatidylinositol 5-phosphate 4-kinase (PI5P4K); actives 1.2% (n = 330,000); Phosphatidylinositol 5-phosphate 4-kinase type-2 alpha (Homo sapiens), P48426; max response, %; PI5P4Kalpha enzyme, ADP-Glo luminescence, 60 min; active compounds read low; active = max response of -50% or lower; inconclusive = between -30% and -50%; inactive = -30% or higher; note: value at the top dose of about 77 µM; % is set by controls: 0 for no effect and ±100 for the full control effect
#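 Compounds were pin-transferred onto PI5P4Kalpha and substrate in HEPES pH 7.4 buffer with EGTA, CHAPS and 5% DMSO. ATP (5 microM final) started the reaction, which ran 60 minutes at room temperature before ADP-Glo detection.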
# Pol eta inh-1: qHTS for Inhibitors of Polymerase Eta; Potency, µM (top dose mostly 114 µM), for inactives: top-dose activity change, negative = inhibition, actives largely listed as inhibitors; recombinant Pol eta, fluorescent DNA replication assay; AID 588591, 2011; actives 1.2% (n = 390,000); DNA polymerase eta (Homo sapiens), Q9Y253; note: potency is the fitted concentration of half-maximal effect; % is set by controls: 0 for no effect and ±100 for the full control effect
#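 Pol eta (10 nM) was preincubated with compounds for 15 min at room temperature, after which fluorescent replication substrate (50 nM final) was added to start the reaction. Fluorescence was read kinetically at 0 and 10 min.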
# WRN helicase inh: qHTS for Inhibitors of WRN Helicase; Bifunctional 3'-5' exonuclease/ATP-dependent helicase WRN (Homo sapiens), Q14191; WRN helicase unwinding, fluorescent forked duplex, kinetic; Potency, µM (top dose mostly 114 µM), inactives show top-dose activity change, negative = inhibition, actives largely listed as inhibitors; actives 0.46% (n = 360,000); AID 651768, 2012; note: potency is the fitted concentration of half-maximal effect; % is set by controls: 0 for no effect and ±100 for the full control effect; nearly all actives have a fitted effect of over 55% in size
#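 Kinetic fluorescence helicase assay: unwinding of a quenched forked DNA duplex (100 nM final) with 2 mM ATP final raises red fluorescence (525/598 nm). Compounds sat 15 min at room temperature with 20 nM WRN beforehand.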
# Pol beta inh: qHTS Assay for Inhibitors of DNA Polymerase Beta | P06746 | Pol beta primer extension/strand displacement, fluorescence kinetic | Potency, µM (highest dose often 114 µM), without a hit: at the top dose activity change, negative = inhibition, usual class: inhibitors | actives 1.3% (n = 340,000) | AID 485314, 2010; note: potency is the fitted concentration of half-maximal effect; % is set by controls: 0 for no effect and ±100 for the full control effect
#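 Homogeneous kinetic assay of primer extension and strand displacement by 10 nM Pol beta, preincubated 15 min at room temperature with compound before 50 nM substrate (final) was added. Read at 0 and 10 min; four-parameter Hill fit.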
# Pol kappa inh-1: qHTS for Inhibitors of Polymerase Kappa | actives 0.53% (n = 400,000) | purified Pol kappa, fluorescent DNA synthesis assay, 10 min | Potency, µM (titrated, usually from 107 µM), without a hit: top-dose activity, negative = inhibition, most hits filed as inhibitors | AID 588579, 2011 | DNA polymerase kappa (Homo sapiens), Q9UBT6; note: potency is the fitted concentration of half-maximal effect; % is set by controls: 0 for no effect and ±100 for the full control effect
#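 First, compounds were pin-transferred onto 10 nM Pol kappa. After 15 min at room temperature, substrate was added to 50 nM final. Fluorescence was then measured kinetically at 0 and 10 min.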
# GALK inh confirm: Confirmation Assay for Inhibitors of Human Galactokinase (GALK) | shares compounds with Pol eta inh-1 | actives 70% (n = 150) | Potency, µM (highest dose often 115 µM), for the others: at the top dose activity, negative = inhibition, hits mostly inhibitors | purified GALK, Kinase-Glo ATP depletion luminescence
# GALK redox cs: Confirmatory Assay for Inhibitors of Human Galactokinase (GALK): Phenol-HRP redox assay counterscreen; AID 2035, 2009; Potency, µM (series often up to 115 µM), inactives show top-dose activity change, negative = H2O2 signal, hits mostly inhibitors; shares compounds with Pol eta inh-1; actives 40% (n = 150); Phenol red-HRP H2O2 redox cycling, absorbance 600 nm
# HEK293 tox: Secondary Assay for Inhibitors of Human Galactokinase (GALK): HEK-293 Cell Viability Assay; shares compounds with Pol eta inh-1; HEK-293 viability, ATP luminescence (CellTiter-Glo), 24/48 h; Potency, µM (series often up to 46.1 µM), inactives show at the highest dose activity change, negative = cytotoxicity, actives largely listed as inhibitors; actives 10% (n = 170); AID 2547, 2010; note: potency is the fitted concentration of half-maximal effect; % is set by controls: 0 for no effect and ±100 for the full control effect
# Pol kappa inh-2: qHTS for Inhibitors of Polymerase Kappa: Confirmatory Assay for Cherry-picked Compounds | shares compounds with Pol eta inh-1 | purified Pol-kappa, fluorescent strand-displacement substrate | Potency, µM, actives largely listed as inhibitors | actives 76% (n = 920) | AID 720501, 2013; note: potency is the fitted concentration of half-maximal effect
# Pol eta inh-2: qHTS for Inhibitors of Polymerase Eta: Confirmatory Assay for Cherry-picked Compounds; shares compounds with Pol eta inh-1; Pol eta primer extension, TAMRA/BHQ fluorescence, 10 min; Potency, µM, hits mostly inhibitors; actives 64% (n = 2,600); AID 720502, 2013; note: potency is the fitted concentration of half-maximal effect
# * = called active by the depositor; ? = inconclusive; nt = no result shown; [ ] = dose if it differs, or a comment. An excerpt weighted towards active compounds, which were near 2.8% of everything screened. Unless noted, calls come from the whole dose curve; as a rule, active = well fitted curve in the direction sought with a large enough effect; inconclusive = small, poorly fitted or top-dose-only effect, or another doubt; inactive = no such curve, though single readings can be large; an effect the other way counts as inactive or inconclusive.
SMILES,POLI inh,PI5P4K alpha inh,Pol eta inh-1,WRN helicase inh,Pol beta inh,Pol kappa inh-1,Pol eta inh-2,others
O=C(O)C1C2C=CC3(O2)C1C(=O)N1c2ccccc2C2OCCC2C13 (stereo not drawn),?,nt,35µM*,-23%[57.1 µM],40µM*,-33%,?,
COc1cc(Cn2c3ccc(NC(=O)NCCc4ccccc4)cc3c(=O)n2C)ccc1F,nt,4,nt,-8%,nt,nt,nt,
Nn1c(SCC(=O)NCCN2C(=O)CSC2=O)nnc1-c1ccc(OC(F)F)cc1,-4%,-5,-5%,4%,nt,-16%,nt,
NC(=O)N/N=C/c1coc2ccc3ccccc3c2c1=O,-1%,-14,-2%,-8%,3%,-4%,nt,
Cc1ccccc1NS(=O)(=O)c1ccc2[nH]cc(C(=O)N3CCCC3)c(=O)c2c1,?,nt,89µM*,nt,?,5%[60.1 µM],?,
Cc1nnc(SCC(=O)NCc2ccco2)[nH]c1=O,?,nt,32µM*,-24%[57.1 µM],0%,?,30*,
O=C(CSc1nc(-c2ccccc2)nc2ccc(F)cc12)Nc1cccc(C(=O)O)c1,?,-50*,79µM*,-21%,?,-25%,nt,Pol kappa inh-2=?
CC(=O)c1ccc(S(=O)(=O)Nc2ccc(-n3cnnn3)cc2)cc1,40µM*,?,32µM*,5%[11.6 µM],nt,-35%,?,
C/C=C\C=C/C(=O)Nc1cccc(C2=NOC3(C2)C[C@@H](C(N)=O)N(C(=O)C2(C)CC2)C3)c1 (stereo partly drawn),45µM*,?,?,-9%[11.6 µM],29%,-13%,67*,
Cc1cccn2c(=O)c3cc(S(=O)(=O)c4ccccc4)c(=N)n(Cc4ccc(F)cc4)c3nc12,15%,-3,-18%,1%,11%,3%,nt,
Cc1ccc(C)c(Nc2nc3c(S(=O)(=O)c4ccc(Br)cc4)nnn3c3ccsc23)c1,45µM*,nt,-25%,nt,18µM*,?,nt,Pol kappa inh-2=21*
Cc1noc(C)c1COc1ccc(C(=O)OCC(=O)N2c3ccccc3NC(=O)C2(C)C)cc1,?,?,7.1µM*,-29%,22µM*,?,nt,Pol kappa inh-2=34*
Cc1cc(C)c(C)c(S(=O)(=O)N2CCN(C(=O)c3ccccn3)CC2)c1C,13%,6,-14%,-7%,nt,-2%,nt,
COC(=O)/C=C1\SC(=Nc2ccccc2)NC1=O,12%,-3,-3%,9%,21%,-13%,nt,
CC1=C(C(=O)N2CCOCC2)CC(CC(=O)NC(c2ccccc2)c2ccccc2)C(=O)N1Cc1ccc(F)cc1 (stereo not drawn),nt,-3,-18%,-5%,nt,nt,nt,
CN(C)CCCn1c(=S)[nH]c2ccccc2c1=O,44%,0,6%,3%,0%,-11%,nt,
Cc1ccc(-c2cc(C(=O)Nc3cccnc3)c3ccccc3n2)o1,?,nt,45µM*,?,?,-15%[60.1 µM],?,
c1cncc(CNc2ncnc3ccc(-c4ccoc4)cc23)c1,31%,nt,-4%,nt,nt,?,nt,
O=C1c2ccccc2C(=O)c2c(O)c(O)cc(O)c21,79µM*,-106*,32µM*,249%,nt,50µM*,43*,Pol kappa inh-2=75*
COc1ccc(NC(=O)CN2C(=O)NC3(CCCC3)C2=O)cc1Cl,36%,-3,-4%,5%,8%,6%,nt,
O=C1C(C=Nc2ccccc2)=C(O)c2ccccc21,20%,-11,10%,-1%,41%,0%,nt,
Cc1ccc(CNC(=O)CCCn2nc(C)c3c(C)n(-c4ccccc4)nc3c2=O)cc1,8%,-4,6%,-2%,1%,0%,nt,
O=C(Nc1ccc(CN2CCS(=O)(=O)CC2)cc1)c1ccc(Cl)cc1,61%,4,-18%,-4%,26%,6%,nt,
COc1ccc2nc(N3C(=O)/C(=C/c4ccccc4)NC3=S)sc2c1,-11%,-63*,32µM*,-29%,?,-2%,nt,Pol kappa inh-2=?
CSc1nc2sc3c(c2c(=O)n1C)CCC3,33%,3,-8%,-2%,0%,10%,nt,
SMILES,POLI inh,PI5P4K alpha inh,Pol eta inh-1,WRN helicase inh,Pol beta inh,Pol kappa inh-1,Pol eta inh-2,others
CC(=O)N/N=C/c1ccccc1OCCOc1cccc(C)c1,10%,-2,-17%,11%,-9%,-3%,nt,
NC(=O)c1c(NC(=O)c2ccncc2)sc2c1CCCC2,5%,-6,6%,-7%,-24%,0%,nt,
CC(c1ccccc1)N1C(=O)c2ccc(C(=O)Nc3ccc(Br)cc3C(=O)O)cc2C1=O (stereo not drawn),-13%,-57*,50µM*,-15%[11.6 µM],14%,-8%,76*,
COC(=O)c1ccc(NC(=O)C(=O)NCCc2csc3nc(-c4ccccc4F)nn23)cc1,10%,nt,-18%,nt,-23%,0%[60.1 µM],nt,
COc1cccc(NS(=O)(=O)c2ccc3[nH]cc(C(=O)N(C)C4CCCCC4)c(=O)c3c2)c1,?,nt,56µM*,nt,-12%,-6%[60.1 µM],?,Pol kappa inh-2=?
O=C(Nc1ccc(S(=O)(=O)N2CCCCC2c2cccnc2)cc1)c1ccc(F)cc1 (stereo not drawn),21%,nt,-19%,nt,-8%,0%[60.1 µM],nt,
